According to PubChem BioAssay AID1159580 (chemical genetic matrix, 2015):
Several values for one entry are separate records, joined by “and”; a condition that tells them apart may be missing. Identical values can stand only once. About 2,000 (36%) of roughly 5,500 compounds were called active. About 18% were inconclusive and are not listed. No stated cut-off is given here; in the data, active means normalized growth mostly below about 0.91 (no sharp cut-off); inconclusive means no clear call, values can overlap the other calls; inactive means mostly above about 0.92. The list shows a part of the results.

Test: chemical genetic growth profiling, strain panel (AID 1159580);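 further: tested at 20 µM; growth read once vehicle control cultures reached saturation at 30 °C; 1 = growth at the plate median or of vehicle wells; lower values mean less growth of the strain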
Conditions: S. cerevisiae deletion strains, growth OD

Measured: normalized growth

COc1cc2ccc(=O)oc2c(O)c1O
active: locus YKL009W, strain mrt4, hits give low values 1.13 [resistant]
inactive: locus YBR021W, strain FUR4, hits give low values 1.03 | locus YBR229C, strain ROT2, hits give low values 0.957 | locus YCL029C, strain bik1, hits give low values 1.01 | locus YDL035C, strain GPR1, hits give low values 1.01 | locus YDL074C, strain BRE1, hits give low values 1.05 | locus YDL101C, strain DUN1, hits give low values 0.984 | locus YDL185W, strain tfp1, hits give low values 0.983 | locus YDL192W, strain arf1, hits give low values 1 | locus YDR101C, strain arx1, hits give low values 1.01 | locus YDR162C, strain NBP2, hits give low values 0.934 | locus YDR318W, strain mcm21, hits give low values 0.992 | locus YDR388W, hits give low values 1 | locus YDR502C, strain sam2, hits give low values 0.986 | locus YEL061C, strain CIN8, hits give low values 0.995 | locus YER110C, hits give low values 0.995 | locus YER155C, strain BEM2, hits give low values 1.03 | locus YER167W, strain BCK2, hits give low values 1.01 | locus YGL078C, strain dbp3, hits give low values 1.01 | locus YGL086W, strain mad1, hits give low values 1.04 | locus YGL248W, strain PDE1, hits give low values 0.979 | locus YGR078C, strain PAC10, hits give low values 0.98 | locus YGR135W, strain pre9, hits give low values 0.966 | locus YGR252W, strain gcn5, hits give low values 0.959 | locus YHR030C, strain SLT2, hits give low values 1.01 and 1.04 | locus YHR079C, strain IRE1 (second series), hits give low values 0.996 | locus YHR079C, strain IRE1, hits give low values 1.03 | locus YHR094C, strain hxt1, hits give low values 0.987 | locus YHR129C, strain ARP1, hits give low values 0.995 | locus YHR200W, strain rpn10, hits give low values 0.988 | locus YIL066C, strain RNR3, hits give low values 0.996 | locus YIL073C, strain SPO22, hits give low values 0.997 | locus YIL125W, strain kgd1, hits give low values 1 | locus YIR030C, strain dcg1, hits give low values 1 | locus YJL095W, strain BCK1, hits give low values 0.956 and 1.01 | locus YJL134W, strain LCB3, hits give low values 1 | locus YJL168C, strain set2, hits give low values 0.992 | locus YJL187C, strain SWE1 (second series), hits give low values 0.991 | locus YJR043C, strain POL32, hits give low values 1.01 | locus YJR066W, strain TOR1, hits give low values 0.978 | locus YJR075W, strain HOC1, hits give low values 1.01 | locus YKL068W, hits give low values 0.982 | locus YKL085W, strain MDH1 (second series), hits give low values 1 | locus YKL085W, strain MDH1, hits give low values 1 | locus YKR001C, strain vps1, hits give low values 1 | locus YLR039C, strain RIC1, hits give low values 1 | locus YLR058C, strain SHM2, hits give low values 1 | locus YLR102C, strain apc9, hits give low values 1 | locus YLR113W, strain HOG1, hits give low values 0.984 | locus YLR262C, strain YPT6, hits give low values 0.955 | locus YLR268W, strain sec22, hits give low values 1.03 | locus YLR330W, strain CHS5, hits give low values 1 | locus YLR342W, strain FKS1 (second series), hits give low values 1.06 | locus YLR371W, strain rom2, hits give low values 0.981 | locus YLR418C, strain cdc73, hits give low values 0.971 | locus YML016C, strain PPZ1, hits give low values 0.996 | locus YML032C, strain rad52, hits give low values 1.01 | locus YML124C, strain tub3, hits give low values 0.997 | locus YMR078C, strain ctf18, hits give low values 0.991 | locus YMR223W, strain ubp8, hits give low values 1.01 | locus YMR307W, strain GAS1, hits give low values 1.05 | locus YNL067W, strain RPL9B, hits give low values 0.983 | locus YNL128W, strain TEP1, hits give low values 0.96 | locus YNL183C, strain NPR1, hits give low values 0.976 | locus YNL233W, strain BNI4, hits give low values 1 | locus YNL250W, strain rad50, hits give low values 1 | locus YNL271C, strain bni1, hits give low values 1 | locus YNL298W, strain CLA4, hits give low values 0.997 | locus YNL307C, strain MCK1, hits give low values 1.01 | locus YNL322C, strain KRE1, hits give low values 0.99 | locus YNR052C, strain pop2, hits give low values 0.993 | locus YOL006C, strain TOP1, hits give low values 1.11 | locus YOL012C, strain htz1 0.802 | locus YOL147C, strain pex11, hits give low values 1.01 | locus YOR061W, strain CKA2, hits give low values 0.988 | locus YOR069W, strain VPS5, hits give low values 1.01 | locus YOR136W, strain idh2, hits give low values 1.01 | locus YOR144C, strain elg1, hits give low values 0.994 | locus YOR184W, strain ser1, hits give low values 0.983 | locus YOR231W, strain MKK1, hits give low values 1.01 | locus YOR316C, strain cot1, hits give low values 0.997 | locus YPL256C, strain CLN2, hits give low values 1.03 | locus YPR119W, strain clb2, hits give low values 0.991 | locus YPR141C, strain kar3, hits give low values 0.997 | locus YPR163C, strain tif3, hits give low values 0.985 | locus YPR167C, strain met16, hits give low values 0.994 | strain wtn01, hits give low values 1.03
